Laboratory results taken from PubChem BioAssay AID1211 (NMMLSC, 2008).
The source made the active and inactive calls. How the calls were made is not given here.

Biological target: Estrogen receptor (Homo sapiens) (UniProt P03372)
Assay: displacement of fluorescent estrogen from ERalpha – cell-based, Cos7 ERalpha-GFP, flow cytometry, primary screen (AID 1211);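 further: 0% = DMSO vehicle wells and 100% = no E2-Alexa633 signal left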
Details: fluorescent ligand competition, stronger effect = higher value

Estrogen receptor (Homo sapiens), sequence (P03372 whole entry, looked up): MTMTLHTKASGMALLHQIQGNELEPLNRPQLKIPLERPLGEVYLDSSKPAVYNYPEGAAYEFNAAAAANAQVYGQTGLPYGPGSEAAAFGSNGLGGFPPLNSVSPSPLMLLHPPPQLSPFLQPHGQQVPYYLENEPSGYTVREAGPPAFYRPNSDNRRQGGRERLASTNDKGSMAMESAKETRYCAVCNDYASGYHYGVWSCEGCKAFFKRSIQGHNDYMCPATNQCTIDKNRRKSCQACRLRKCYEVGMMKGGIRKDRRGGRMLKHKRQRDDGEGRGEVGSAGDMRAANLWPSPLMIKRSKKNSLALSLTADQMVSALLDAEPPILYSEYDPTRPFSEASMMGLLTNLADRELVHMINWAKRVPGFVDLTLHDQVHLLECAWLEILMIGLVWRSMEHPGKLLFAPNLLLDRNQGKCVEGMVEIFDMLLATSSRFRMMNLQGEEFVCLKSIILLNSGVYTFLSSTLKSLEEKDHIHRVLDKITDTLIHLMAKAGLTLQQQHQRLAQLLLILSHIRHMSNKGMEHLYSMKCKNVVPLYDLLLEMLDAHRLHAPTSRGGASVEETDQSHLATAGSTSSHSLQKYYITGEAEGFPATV

| SMILES | inhibition of ligand binding (at 10 µM) | inhibition of ligand binding (binding inhibition, at 0.1 µM) [%] |
| --- | --- | --- |
| Cc1cc(Cl)ccc1OCC(=O)OC(C)C(=O)N(C)C (stereo unspecified) | 30% (inactive) | 53 |
| Cc1ccc(-c2nnc(-c3ccc(NC(=O)c4ccco4)cc3)o2)cc1 | 0% (inactive) | 8 |
| CCOC(=O)C1=c2/c(=C/c3ccccc3OC)c(N)c(C#N)n2C(=O)C(c2ccccc2OC)S1 (stereo unspecified) | 34% (inactive) | 21 |
| Cc1cc(C)c(S(=O)(=O)/N=C2\C=CC(=O)C(Cl)=C2)c(C)c1 | 20% (inactive) | 7 |
| C=CCn1c(=O)c(C#N)cc2c(=O)n3ccccc3nc21 | 38% (inactive) | 42 |
| Cc1ccc(Oc2cc(N3CCOCC3)nc(-c3ccccc3)n2)cc1 | 13% (active) | 66 |
| CCc1ccc2[nH]c(=O)c(CN(Cc3ccc4c(c3)OCO4)C(=O)c3ccco3)cc2c1 | 0% (inactive) | 62 |
| COc1ccc(C2Nc3ccccc3C(=O)N2c2ccc(C)cc2)cc1COc1ccccn1 (stereo unspecified) | 27% (inactive) | 11 |
| O=C1C=CC(O)(c2cc(=O)c3c(O)cc(O)cc3o2)C=C1 | 38% (inactive) | 42 |
| O=C(Nc1nc(-c2ccc(S(=O)(=O)N3CCOCC3)cc2)cs1)c1ccccc1 | 48% (inactive) | 25 |
| O=C(CSc1nnnn1-c1ccccc1)Nc1nsc(-c2ccc(Cl)cc2)n1 | 47% (inactive) | 8 |
| CCc1oc2c(C)c(O)ccc2c(=O)c1-c1ccc2ccccc2n1 | 14% (inactive) | 54 |
| COC1=C/C(=C/c2c(N)n3cc(C)sc3nc2=O)C=CC1=O | 34% (inactive) | 10 |
| O=S(=O)(Nc1ncnc2sc3c(c12)CCC3)c1ccc2ccccc2c1 | 28% (inactive) | 37 |
| Cc1ccsc1/C=C(\C(=O)c1ccc(OC(C)C)cc1)c1nc2ccccc2o1 | 12% (inactive) | 40 |
| COc1cccc(C(=O)NC2CCN(C(=O)N3c4ccccc4Sc4ccccc43)CC2)c1 | 60% (inactive) | 13 |
| COc1ccc2c(c1)c1nc3ccccc3nc1n2CCCN1C(=O)c2ccccc2C1=O | 46% (inactive) | 33 |
| Nc1ncnc2c1ncn2C1CCC(CO)C(O)C1 (stereo unspecified) | 0% (inactive) | 10 |
| COc1ccc2[nH]c3nc(SCc4nnc(-c5ccc(C)cc5)o4)nnc3c2c1 | 64% (inactive) | 3 |

| SMILES | inhibition of ligand binding (at 10 µM) | inhibition of ligand binding (binding inhibition, at 0.1 µM) [%] |
| --- | --- | --- |
| COc1ccc(C2C=C(c3ccc(Cl)cc3)Nc3nc(NC(C)=O)nn32)cc1 (stereo unspecified) | 42% (inactive) | 22 |
| COc1ccc(CNC(=O)c2cc(-c3cccs3)on2)cc1 | 40% (active) | 90 |
| CN1C(=O)CC(C(=O)O)SC1=Nc1cc(Cl)c(O)c(Cl)c1 (stereo unspecified) | 17% (inactive) | 51 |
| Cc1ccc(-c2n[nH]c(=S)n2/N=C/C=C\c2ccccc2[N+](=O)[O-])cc1 | 40% (inactive) | 57 |
| Cc1csc2nc(CCNS(=O)(=O)c3ccc4c(c3)OCCO4)cn12 | 38% (active) | 77 |
| Cc1nc2sccn2c1-c1nc(-c2cc3ccccc3o2)cs1 | 4% (inactive) | 22 |
| COc1ccccc1/C=c1\sc2nc(-c3ccco3)nn2c1=O | 40% (inactive) | 25 |
| Cc1ccc(C)n1-c1sccc1C(=O)O | 36% (inactive) | 36 |
| CN(C)S(=O)(=O)N(CC(=O)N(Cc1ccccc1)Cc1ccccc1)c1ccccc1 | 23% (inactive) | 24 |
| CCc1ccc2nc(NC(=O)c3ccc4c(=O)[nH]c(CN5CCOCC5)nc4c3)sc2c1 | 32% (inactive) | 9 |
| Cc1ccc(C(=O)CSC2=C(C#N)C(c3ccco3)CC(=O)N2)c(C)c1 (stereo unspecified) | 49% (inactive) | 53 |
| NC(=S)n1[nH]c(-c2ccc([N+](=O)[O-])cc2)c(N=Nc2ccc(O)cc2)c1=O | 10% (inactive) | 18 |
| Nc1nc(-c2ccc3c(c2)NC(=O)CO3)cs1 | 32% (inactive) | 12 |
| C/C(N)=C(/C#N)C(=O)CSc1nnc(Cc2ccccc2F)n1N | 0% (inactive) | 3 |
| O=C(Nc1cccc(-c2cnc3ccccc3n2)c1)c1cccc(NC(=O)c2ccco2)c1 | 68% (active) | 23 |
| Nc1ccc2nc(-c3cccs3)[nH]c2c1 | 10% (inactive) | 49 |
| COc1ccc(C2CC(c3ccccc3)=NN2c2ccc(N)cc2)cc1 (stereo unspecified) | 19% (inactive) | 47 |
| Nc1ccc(/C=C/C(=O)c2ccco2)cc1 | 9% (inactive) | 11 |
| CN(CC(=O)NC(=O)NCc1ccco1)Cc1nc2ccccc2c(=O)[nH]1 | 17% (inactive) | 64 |
